From PubChem BioAssay (NCATS) come the findings set out here.

Where “and” joins values, the source holds several entries; their conditions need not be identical. Identical values can stand only once. Inconclusive results are not listed. Some structures have more than one record in an assay (separate samples or runs), and their calls can disagree. Calls of active or inactive are those of the source. Calls come from the whole dose curve; as a rule, active = well fitted curve in the direction sought with a large enough effect; inconclusive = small, poorly fitted or top-dose-only effect, or another doubt; inactive = no such curve, though single readings can be large; an effect the other way counts as inactive or inconclusive.

Experiment [1] has as its target Glutathione peroxidase 1 (Homo sapiens) (UniProt P07203). The experiment in a line: Primary qHTS Assay for Inhibitors of Recombinant Selenoprotein Glutathione Peroxidase 1 (GPX1) (AID 1845191). Note: nearly all actives have a fitted effect of over 65% in size. To be noted: recombinant GPX1, GR-coupled NADPH fluorescence, 15 min; series mostly up to 48.8 µM. In outline:
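Recombinant GPX1 (10 nM final) was preincubated with compound for 30 min at room temperature, then reacted with 1 mM GSH, 0.5 mM CHP, 0.5 mM NADPH and 100 nM glutathione reductase; NADPH fluorescence (340/450 nm) was read at 0 and 15 min.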
In general terms: In qHTS, concentration-response curves come from the screen itself.

The target of experiment [2] is Phospholipid hydroperoxide glutathione peroxidase GPX4 (Homo sapiens) (UniProt P36969). Nature of the experiment: Primary qHTS Assay for Inhibitors of Recombinant Selenoprotein Glutathione Peroxidase 4 (GPX4) (AID 1845192). Note: nearly all actives have a fitted effect of over 65% in size. Note: potency is the fitted concentration of half-maximal effect. To be noted: recombinant GPX4, GR-coupled NADPH fluorescence, 15 min; series mostly up to 50 µM. An outline of the steps: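 GR-coupled readout: 100 nM GR, 1 mM GSH, 0.5 mM NADPH; NADPH fluorescence (ex 340/em 450 nm) read at t=0 and after 15 min RT. GPX4 200 nM, preincubated 30 min with compound; substrate 0.5 mM CHP.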
Phospholipid hydroperoxide glutathione peroxidase GPX4 (Homo sapiens), sequence (P36969 whole entry, looked up): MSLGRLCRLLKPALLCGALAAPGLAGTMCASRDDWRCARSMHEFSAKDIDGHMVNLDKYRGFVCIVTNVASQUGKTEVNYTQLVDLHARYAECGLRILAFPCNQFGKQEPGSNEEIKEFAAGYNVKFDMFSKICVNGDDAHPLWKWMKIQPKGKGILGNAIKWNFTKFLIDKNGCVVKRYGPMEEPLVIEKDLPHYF

The target in experiment [3] is Luciferin 4-monooxygenase (Photinus pyralis) (UniProt P08659). Nature of the experiment: Primary firefly luciferase (FLuc) qHTS assay for identification of artifact compounds. (AID 1845220). Note: nearly all actives have a fitted effect of over 60% in size. Note: potency is the fitted concentration of half-maximal effect. As to conditions: purified firefly luciferase, luminescence, 5 min; series mostly up to 54.1 µM. In outline:
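Reaction readout was CCD-imaged luminescence, taken 5 min after adding 10 nM purified firefly enzyme to compound-treated wells holding 10 uM luciferin and ATP in pH 7.6 buffer.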

Experiment [4] is described as follows: Primary fluorescence-based thiol-reactive (MSTI) qHTS assay for identification of artifact compounds. (AID 1845221). Note: nearly all actives have a fitted effect of over 65% in size. Note: potency is the fitted concentration of half-maximal effect. As to conditions: MSTI thiol-reactivity probe, 1 h; series mostly up to 53.8 µM. In outline: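 One-hour, room-temperature, dark incubation of compound with 4 uM MSTI in PBS (pH 7.4, 2% DMSO) precedes a fluorescence read at 525 nm excitation, 598 nm emission; Hill-equation fitting yields concentration-response values.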

Glutathione peroxidase 1 (Homo sapiens), sequence (P07203 whole entry, looked up): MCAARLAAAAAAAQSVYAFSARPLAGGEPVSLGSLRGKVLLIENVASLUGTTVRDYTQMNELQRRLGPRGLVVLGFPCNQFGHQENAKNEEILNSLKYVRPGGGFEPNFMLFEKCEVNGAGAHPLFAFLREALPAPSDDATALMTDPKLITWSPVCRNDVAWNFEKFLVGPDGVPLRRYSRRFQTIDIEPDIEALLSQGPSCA

Consider `Cc1ccc2c(c1)c1c(n2CCc2ccc(C)nc2)CCN(C)C1`, for which the Potency entry in experiment [1], in experiment [2], in experiment [3] and in experiment [4] was “inactive” each time.

Take `Cn1c(=O)c(-c2c(Cl)cccc2Cl)cc2cnc(Nc3cccc(C(=O)O)c3)nc21`: the Potency entry in experiment [1], in experiment [2] and in experiment [4] was “inactive” each time. Moreover, the Potency in experiment [3] is 0.379 µM (active).

Take `NC1(C(=O)N[C@@H](CCO)c2ccc(Cl)cc2)CCN(c2ncnc3[nH]ccc23)CC1`: the Potency result in experiment [1], in experiment [2], in experiment [3] and in experiment [4] was “inactive” each time.

On to `Cc1ccc2c(c1)C(=O)[C@]1(O)CCN(c3ccccc3)C1=N2`, for which the Potency result in experiment [1], in experiment [2], in experiment [3] and in experiment [4] was “inactive” throughout.

On to `O=C(CC12CC3CC(CC(C3)C1)C2)Nc1cccc2nc(NCCNCCO)ccc12`, for which the Potency entry in experiment [1], in experiment [2], in experiment [3] and in experiment [4] was “inactive” each time.

As for `CNC(=O)c1ccc2c(C(=Nc3cccc(CN(C)C)c3)c3ccccc3)c(O)[nH]c2c1`, the Potency result in experiment [1], in experiment [2], in experiment [3] and in experiment [4] was “inactive” throughout.

On to `c1cc(OCCN2CCCCC2)cc(-c2n[nH]c3ccc(-c4ncn[nH]4)cc23)c1`, for which the Potency entry in experiment [1], in experiment [2], in experiment [3] and in experiment [4] was “inactive” in each case.

With `CCc1cccc(CC)c1NC(=O)N1Cc2[nH]nc(NC(=O)c3ccc(N4CCN(C)CC4)cc3)c2C1`, the Potency entry in experiment [1], in experiment [2], in experiment [3] and in experiment [4] was “inactive” in each case.

In the case of `CCCCn1c(=O)n(Cc2ccccc2F)c(=O)c2[nH]c(Cc3ccc(NC(C)=O)cc3)nc21`, the Potency entry in experiment [1], in experiment [2], in experiment [3] and in experiment [4] was “inactive” each time.

In the case of `Cc1ccccc1C(=O)c1ccc(Nc2ccc(Br)cc2N)cc1Cl`, the Potency entry in experiment [1], in experiment [2], in experiment [3] and in experiment [4] was “inactive” in each case.

As for `Cc1ccccc1C(C(=O)NC1CCCCC1)N(C(=O)CNc1ccc(C#N)cc1)c1cccc(F)c1` (centres undefined), the Potency result in experiment [1], in experiment [2], in experiment [3] and in experiment [4] was “inactive” each time.

In the case of `CC(C)CNc1ccnc(NCc2csc(-c3ccccc3)n2)n1`, the Potency result in experiment [1], in experiment [2], in experiment [3] and in experiment [4] was “inactive” each time.

On to `CN(C)CCOc1cc(-c2cn[nH]c2)ccc1NC(=O)C1COc2ccccc2O1` (centres undefined), for which the Potency entry in experiment [1], in experiment [2], in experiment [3] and in experiment [4] was “inactive” in each case.

`COc1cc2ncnc(Nc3cc(Br)c(O)c(Br)c3)c2cc1OC`: the Potency result in experiment [1], in experiment [2] and in experiment [3] was “inactive” each time. For the same compound, in experiment [4], the Potency was 6.7 µM (active).

Turning to `C=CC(=O)Nc1cccc(Sc2nc(Nc3ccc(N4CCN(C)CC4)cc3)ncc2Cl)c1`, the Potency entry in experiment [1], in experiment [2] and in experiment [3] was “inactive” in each case. In addition, in experiment [4], the Potency is 3.36 µM (active).

For the compound `CS(=O)(=O)c1ccc(C2=C(c3ccccc3)C(=O)OC2)cc1`, the Potency entry in experiment [1], in experiment [2], in experiment [3] and in experiment [4] was “inactive” in each case.

Take `CC(=O)Nc1cccc(-n2c(=O)n(C3CC3)c(=O)c3c(Nc4ccc(I)cc4F)n(C)c(=O)c(C)c32)c1`: the Potency entry in experiment [1], in experiment [2], in experiment [3] and in experiment [4] was “inactive” in each case.

Regarding `O[C@@H](COc1cccc2ncccc12)CN1CCN(C2c3ccccc3[C@@H]3[C@H](c4ccccc42)C3(F)F)CC1` (some centres undefined), the Potency result in experiment [1], in experiment [2], in experiment [3] and in experiment [4] was “inactive” throughout.

For the compound `N#Cc1ccc(Oc2ccc3c(c2)COB3O)cc1`, the Potency result in experiment [1], in experiment [2], in experiment [3] and in experiment [4] was “inactive” throughout.

`CC1(C)CC(=O)c2c(C(F)(F)F)nn(-c3ccc(C(N)=O)c(NC4CCC(O)CC4)c3)c2C1` (centres undefined): the Potency result in experiment [1], in experiment [2], in experiment [3] and in experiment [4] was “inactive” throughout.

With `C[C@@H](N)c1ccc(C(=O)Nc2ccnc3[nH]ccc23)cc1`, the Potency entry in experiment [1], in experiment [2], in experiment [3] and in experiment [4] was “inactive” each time.

Take `Cc1c(C(=O)Nc2ccc(N3C[C@@H](C)O[C@@H](C)C3)nc2)cccc1-c1ccc(OC(F)(F)F)cc1`: the Potency result in experiment [1], in experiment [2], in experiment [3] and in experiment [4] was “inactive” in each case.

As for `C[C@@]1(c2cc(-c3cncnc3)c(F)cc2F)CCSC(N)=N1`, the Potency result in experiment [1], in experiment [2], in experiment [3] and in experiment [4] was “inactive” each time.

As to `N#CC1(c2cccc(C(=O)Nc3cc(Oc4ccc5nc(NC(=O)C6CC6)sc5n4)ccc3F)c2Cl)CC1`, the Potency result in experiment [1], in experiment [2], in experiment [3] and in experiment [4] was “inactive” each time.

Take `Cn1cnc(-c2cc3nccc(Oc4ccc(NC(=S)NC(=O)Cc5ccccc5)cc4F)c3s2)c1`: the Potency entry in experiment [1], in experiment [3] and in experiment [4] was “inactive” each time. The Potency result in experiment [2] was “inactive and 7.18 µM (active)”.

On to `CC(C)(OCc1nn(Cc2ccccc2)c2ccccc12)C(=O)O`, for which the Potency entry in experiment [1], in experiment [2], in experiment [3] and in experiment [4] was “inactive” throughout.
